Data taken from the supplement of paper PMC9694430.
Counter-ions that a name gives are not always drawn.

How the values were obtained:
Test in all cases: thermal shift delta Tm vs DMSO control; higher = stronger stabilization (binding)
Conditions in all cases: 12.5 µM; protein concentration 2 µM
LOC_OS02G45750-cb003 = tested on: LOC_OS02G45750-cb003
In short: (§1)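 The melting temperature shift given here is a triplicate mean, measured against protein that received only DMSO. Melting temperatures came from Boltzmann fits of differential scanning fluorimetry data on E. coli-expressed, purified rice kinase domain constructs. Each 19.5 μl well contained 2 μM kinase, 100 mM potassium phosphate pH 7.5, 150 mM NaCl, 10% glycerol, 5 × SYPRO Orange and compound in DMSO. Plates were scanned from 25°C to 95°C at 0.05°C/s.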

LOC_OS02G54510-cb004 = tested on: LOC_OS02G54510-cb004
In short: as §1

LOC_OS03G04050-cb001 = tested on: LOC_OS03G04050-cb001
In short: as §1

LOC_OS03G12390-cb001 = tested on: LOC_OS03G12390-cb001
In short: as §1

LOC_OS03G27990-cb004 = tested on: LOC_OS03G27990-cb004
In short: as §1

LOC_OS03G50450-cb001 = tested on: LOC_OS03G50450-cb001
In short: as §1

LOC_OS03G50810-cb003 = tested on: LOC_OS03G50810-cb003
In short: as §1

LOC_OS04G35114-cb001 = tested on: LOC_OS04G35114-cb001
In short: as §1

LOC_OS04G38480-cb003 = tested on: T1, LOC_OS04G38480-cb003
T1 sequence (whole entry): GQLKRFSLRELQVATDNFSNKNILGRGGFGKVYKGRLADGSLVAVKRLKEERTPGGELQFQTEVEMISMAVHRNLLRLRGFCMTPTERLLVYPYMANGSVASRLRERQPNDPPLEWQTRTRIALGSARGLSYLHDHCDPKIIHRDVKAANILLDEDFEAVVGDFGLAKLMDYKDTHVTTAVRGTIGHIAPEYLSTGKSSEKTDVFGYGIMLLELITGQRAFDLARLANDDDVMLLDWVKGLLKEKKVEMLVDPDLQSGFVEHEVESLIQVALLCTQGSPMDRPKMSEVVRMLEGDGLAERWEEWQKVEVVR
In short: as §1

LOC_OS04G41100-cb001 = tested on: T2, LOC_OS04G41100-cb001
T2 sequence (whole entry): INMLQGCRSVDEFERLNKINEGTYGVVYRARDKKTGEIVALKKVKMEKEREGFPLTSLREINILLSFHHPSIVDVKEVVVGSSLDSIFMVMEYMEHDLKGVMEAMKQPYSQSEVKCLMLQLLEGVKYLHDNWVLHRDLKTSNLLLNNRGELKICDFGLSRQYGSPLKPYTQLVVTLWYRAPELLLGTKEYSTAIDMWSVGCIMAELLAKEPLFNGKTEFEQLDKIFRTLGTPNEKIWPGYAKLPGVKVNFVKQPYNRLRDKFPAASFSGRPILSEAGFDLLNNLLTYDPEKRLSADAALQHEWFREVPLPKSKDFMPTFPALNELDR
In short: as §1

SMILES | thermal shift delta Tm (LOC_OS02G45750-cb003) [°C] | thermal shift delta Tm (LOC_OS02G54510-cb004) [°C] | thermal shift delta Tm (LOC_OS03G04050-cb001) [°C] | thermal shift delta Tm (LOC_OS03G12390-cb001) [°C] | thermal shift delta Tm (LOC_OS03G27990-cb004) [°C] | thermal shift delta Tm (LOC_OS03G50450-cb001) [°C] | thermal shift delta Tm (LOC_OS03G50810-cb003) [°C] | thermal shift delta Tm (LOC_OS04G35114-cb001) [°C] | thermal shift delta Tm (LOC_OS04G38480-cb003) [°C] | thermal shift delta Tm (LOC_OS04G41100-cb001) [°C]
Cn1cc(-c2cnn3c(N)c(Br)c([C@@H]4CCCNC4)nc23)cn1 | 2.88 | 0.55 | 0.3 | 0.78 | 0.85 | 0.38 | 1.12 | 1.17 | 2.62 | 0.97
Cc1c(NC(=O)OC[C@@H]2COCCN2)cn2ncnc(Nc3ccc4c(cnn4Cc4cccc(F)c4)c3)c12 | 0.67 | 0.27 | 0.42 | 0.69 | 0.14 | 0.45 | 0.15 | 1.04 | 1.85 | 0.82
CC(=O)c1c(C)c2cnc(Nc3ccc(N4CCNCC4)cn3)nc2n(C2CCCC2)c1=O | 6.05 | 0.3 | 0.22 | 5.44 | 2.08 | 0.53 | 2.97 | 3.19 | 1.9 | 1.04
CCCCCCCCCCCCCCCCn1cc[n+](Cc2ccccc2)c1C | -1.15 | -1.83 | -4.41 | -3.77 | 0.11 | -1.25 | -4.07 | -2.5 | -5.2 | -1.35
Clc1ccc(Nc2nnc(Cc3ccncc3)c3ccccc23)cc1 [Vatalanib (PTK787) 2HCl] | 0.06 | 0.03 | 0.21 | -0.24 | 0.02 | -0.09 | -0.01 | 0.3 | -0.05 | 0.49
COc1ccc(-c2nc(N3CCOCC3)c3sc(CN(C)c4ncc(C(=O)NO)cn4)cc3n2)cn1 | 0.52 | 0.27 | 0.23 | -0.11 | 0.18 | -0.05 | 0.23 | 0.64 | 0.82 | 0.24
O=C(Nc1c[nH]nc1-c1nc2ccc(CN3CCOCC3)cc2[nH]1)NC1CC1 | 8.3 | 2.96 | 1.22 | 7.72 | 6.08 | 3.92 | 6.02 | 5.39 | 3.78 | 8.54
CC(C)c1c2cc(-c3ccnc(NC4CCC(NC5CCOCC5)CC4)n3)ccc2nn1C (stereo not given) | 1.08 | 0.06 | 0.41 | 0.78 | 0.18 | 0.03 | 1.01 | 2.72 | 0.69 | 6.52
CNC(=O)c1cc(Oc2ccc(NC(=O)Nc3ccc(Cl)c(C(F)(F)F)c3)c(F)c2)ccn1 [Regorafenib (BAY 73-4506)] | 0.96 | 0.56 | 0.64 | 0.1 | 0.17 | 0.33 | 0.11 | 0.48 | 0.48 | 0.52
COc1cc2c3cc1Oc1c(OC)c(OC)cc4c1[C@@H](Cc1ccc(O)c(c1)Oc1ccc(cc1)C[C@@H]3N(C)CC2)N(C)CC4 [Berbamine (dihydrochloride)] | 0 | -0.14 | 0.28 | -0.42 | -0.08 | 0.16 | -0.29 | 0.22 | 0.37 | 0.23
CCCCCCCCCC(=O)CC(O)S(=O)(=O)O (stereo not given) [Sodium Houttuyfonate] | 0.77 | 0.52 | 0.5 | 0.34 | 0.41 | 0.36 | 0.37 | 0.65 | 1.54 | 0.45
C[C@@H](N)c1ccc(C(=O)Nc2ccnc3[nH]ccc23)cc1 | 1.52 | 0.39 | 0.7 | 0.27 | 0.76 | 0.85 | 0.77 | 1.23 | 2.01 | 0.85
Cn1cc(-c2ccc3nnc(Sc4ccc5ncccc5c4)n3n2)cn1 | 0.93 | 0.23 | 0.63 | -0.22 | 0.45 | 0.82 | 0.32 | 0.81 | 1.04 | 0.48
O=C1NCCc2[nH]c(-c3ccncc3)cc21 | 0.39 | 0.14 | 0.37 | 3.14 | 0.51 | 0.87 | 0.45 | 0.84 | 0.45 | 1.14
CCN(CC)CCNC(=O)c1c(C)[nH]c(/C=C2\C(=O)Nc3ccc(F)cc32)c1C [Sunitinib Malate] | 12.4 | 0.41 | 0.23 | 7.66 | 6.23 | 2.74 | 6.79 | 10.1 | 2.16 | 0.97
C#Cc1cccc(Nc2ncnc3cc(OC)c(OCCCCCCC(=O)NO)cc23)c1 | 2.9 | 1.18 | -0.05 | 2.33 | 0.11 | 0.09 | 1.73 | 5.97 | 1.01 | 0.37
CCn1c(-c2nonc2N)nc2cnc(Oc3cccc(NC(=O)c4ccc(OCCN5CCOCC5)cc4)c3)cc21 | -0.36 | 0.27 | 0.38 | 0.99 | 0.4 | -0.03 | 0.42 | 0.1 | 2.03 | 0.94
O=C(Nc1ccccc1C(=O)NC1CCCCNC1=O)c1cc2ccccc2s1 (stereo not given) | 0.67 | 0.07 | 0.19 | -0.24 | 0.15 | 0.22 | 0.43 | 0.94 | 1.47 | 0.17
C[C@@H](N)[C@H]1CC[C@H](C(=O)Nc2ccncc2)CC1 | 0.42 | -0.03 | 0.29 | 0.52 | 0.09 | 0.25 | 0.21 | 0.03 | 1.42 | 0.81
Cc1cccc(Nc2nc(NC3CCCCC3N)ncc2C(N)=O)c1 (stereo not given) | 0.65 | 1.67 | 0.03 | 2.43 | 3.15 | 4.23 | 1.34 | 0.3 | 1.83 | 0.73
CCCCNc1ncc(C(=O)NCc2ccc(-n3ccnc3)cc2)c(NC2CCC(O)CC2)n1 (stereo not given) | 12.4 | 0.46 | 0.27 | 2.82 | 5.72 | 1.85 | 4.77 | 9.02 | 2.91 | 0.89
